Source: PubChem
In the library only some 7.6% were active in any assay of this set; here they are far more common.
TSHR ag: activates the human thyroid stimulating hormone receptor; P16473; HEK293-CNG-TSHR cells (CNG channel as cAMP sensor), membrane potential dye, cAMP; Potency, µM (titrated, usually from 57.1 µM), for the others: at the top dose activation, usual class: activators; hit rate 0.48% among 73,000; active means well fitted activation curve with a large enough effect in the main read-out, with a control signal flat, not every such curve was filed as active; inconclusive means small, poorly fitted or top-dose-only effect, or a change in a side signal; inactive means no such curve, though single readings can be large or run the other way; % of control where 0% means no effect;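 further: the control signal comes from parental cells without the receptor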
Target sequence (P16473 whole entry, looked up): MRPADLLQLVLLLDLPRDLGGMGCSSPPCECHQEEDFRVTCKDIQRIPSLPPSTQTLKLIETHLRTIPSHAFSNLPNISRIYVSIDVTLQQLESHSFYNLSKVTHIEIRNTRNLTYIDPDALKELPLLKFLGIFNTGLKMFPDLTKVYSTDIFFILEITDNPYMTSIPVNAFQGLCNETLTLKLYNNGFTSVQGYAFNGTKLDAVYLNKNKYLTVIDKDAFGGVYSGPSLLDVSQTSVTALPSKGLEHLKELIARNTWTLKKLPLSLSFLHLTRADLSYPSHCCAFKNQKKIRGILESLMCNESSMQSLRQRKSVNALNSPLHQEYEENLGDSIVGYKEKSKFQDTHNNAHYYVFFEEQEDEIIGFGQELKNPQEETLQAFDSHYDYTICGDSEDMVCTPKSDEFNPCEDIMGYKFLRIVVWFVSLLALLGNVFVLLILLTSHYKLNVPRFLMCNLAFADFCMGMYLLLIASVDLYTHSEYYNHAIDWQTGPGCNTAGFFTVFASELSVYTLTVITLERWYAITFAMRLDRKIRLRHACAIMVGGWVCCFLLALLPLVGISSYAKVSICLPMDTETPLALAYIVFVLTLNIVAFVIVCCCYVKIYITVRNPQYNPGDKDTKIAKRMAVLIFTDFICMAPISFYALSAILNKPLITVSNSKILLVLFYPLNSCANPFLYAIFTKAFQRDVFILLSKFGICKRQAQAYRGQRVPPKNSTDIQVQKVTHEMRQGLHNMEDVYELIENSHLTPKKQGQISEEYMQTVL
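cAMP rise detected as CNG-channel membrane depolarization by fluorescent dye (emission 590 nm), 30 min after compound, following 60 min dye loading containing 100 uM RO 20-1724 at room temperature. Cells: TSHR/CNG HEK 293, with parental CNG HEK 293 as control.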
Tau filament bind: binders of human tau filaments | Potency, µM (doses to about 57.1 µM), for the others: at the highest dose activity change, negative = inhibition | P10636 | recombinant tau filaments, thioflavin S fluorescence, 15 h; filaments grown with octadecylsulfate alongside compound | hit rate 2% among 71,000 | AID 596;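 further: on the % scale 0 is the no-effect control and ±100 the full control effect; actives lower thioflavin S fluorescence by blocking filaments or displacing dye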
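Thioflavine S fluorescence (ex 450, em 510 nm) reports filaments formed from 1 uM human tau plus 30 uM ODS over 15 h at 37 C (10 mM HEPES pH 7.4, 100 mM NaCl, 5 mM DTT); compounds displacing dye or blocking filaments lower signal.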
HEK293 cAMP cs: counter-screen for TSHR agonists: cAMP increase in parental HEK293 | parental HEK293 CNG cAMP sensor, membrane potential fluorescence | Potency, µM (series often up to 57.1 µM), for the others: at the highest dose activation, usual class: activators | hit rate 2.5% among 73,000; further: % of control where 0% means no effect; nearly all actives have a fitted effect of over 55% in size
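Counterscreen for endogenous-receptor signalling: CNG-channel HEK 293 cells report cAMP rise by membrane depolarization. After 60 min dye equilibration with 100 uM RO 20-1724, compounds incubated 30 min before bottom-read fluorescence at 590 nm.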
CRE-bla Fsk: CRE-bla signaling modulation under forskolin stimulation | CHO CRE-bla reporter (cAMP response element driving beta-lactamase), forskolin EC10, beta-lactamase ratio | Potency, µM (series often up to 38.2 µM), inactives show at the top dose activity change, negative = inhibition, usual class: activators | hit rate 2.5% among 71,000; active means well fitted activation curve with a large enough effect in the signal ratio, with a control signal flat, not every such curve was filed as active; inconclusive means small, poorly fitted or top-dose-only effect, or effect the other way, or a change in a side signal; the % refers to the signal ratio; further: % of control where 0% means no effect
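Modulation of forskolin signalling: compounds in titration series added with EC10 NKH 477 to CHO cells carrying a CRE-driven beta-lactamase reporter, 3 h, 37C. CCF4 FRET ratio (460/530 nm, ex 405 nm) gives %activity and AC50.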
ERK AVP inh: blocks ERK signaling stimulated by vasopressin | HEK293-V1b, vasopressin-stimulated pERK AlphaScreen | hit rate 0.99% among 72,000 | Potency, µM (titrated, usually from 57.5 µM), inactives show at the highest dose activity, negative = inhibition, usual class: inhibitors | AID 995; further: on the % scale 0 is the no-effect control and ±100 the full control effect; nearly all actives have a fitted effect of over 55% in size
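HEK293 cells stably expressing V1b receptor, preincubated 30 min at 37 °C with compound, then stimulated 5 min with 25 nM vasopressin. Phospho-ERK by AlphaScreen SureFire after 5 h RT; normalized to DMSO and vasopressin; AC50 by Hill fit.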
* = called active by the depositor; i = inactive; ? = inconclusive; nt = no result given; ! = not active in a repeat; [ ] = remark or other dose. Unless noted, the call rests on the fitted dose curve; in most records, active means well fitted curve in the direction sought with a large enough effect; inconclusive means small, poorly fitted or top-dose-only effect, or another doubt; inactive means no such curve, though single readings can be large; an effect the other way counts as inactive or inconclusive. Potency means the concentration at half of the fitted maximal effect.

SMILES	TSHR ag	Tau filament bind	HEK293 cAMP cs	CRE-bla Fsk	ERK AVP inh
S=C(c1ccc(-c2cc(Cl)ccc2Cl)o1)N1CCOCC1	nt	nt	27%	nt	nt
CN1CCN(C(=O)CSc2nc(-c3cccs3)cc(-c3cccs3)c2C#N)CC1	9%	7.9µM*	11%	?	-11%
CCOc1cc(C2NC(=O)NC(C)=C2C(=O)OC(C)CC)cc(Br)c1O (stereo not given)	15%	-6%	-2%	10µM*	-18%
O=S(=O)(c1cccc2nsnc12)N1CCc2ccccc2C1	17%	20µM*	15%	?	?
Cc1ccc2nc3nc4ccc[nH]c4cc3c2c1	11%[11.4 µM]	nt	2%[11.4 µM]	nt	36%[11.5 µM]
Cc1ccc2nsnc2c1S(=O)(=O)N1CCN(CCc2ccccc2)CC1	-27%	25µM*	-18%	?	?
N[C@@](C(=O)O)(c1ccc(P(=O)(O)O)cc1)C1CC1	-1%	-8%	0%	-6%	2%
CCC/C=C(\CCC)C(NC(=O)c1ccc(-c2ccccc2)cc1)c1ccc(C(=O)OC)cc1 (stereo not given)	6%	19%	26%	2%	17%
CCOC(=O)C1=C(C)NC(C)=C(C(=O)OC)[C@@H]1c1cccc([N+](=O)[O-])c1	-1%[25.6 µM]	-27%[25.6 µM]	13%[25.6 µM]	10%[17.1 µM]	5%[25.7 µM]
Cc1nc2ccc(Nc3nc4cc(S(=O)(=O)N5CCOCC5)ccc4o3)cc2s1	-4%	23%	-10%	13µM*	4%
COCCCn1c2nc3ccccc3nc2c2c(=O)n(-c3ccccc3OC)cnc21	9%	-5%	3%	4µM*	3%
COc1cc(-c2nc(S(=O)(=O)c3ccc(C)cc3)c(N(C)C)o2)cc(OC)c1OC	10%	-4%	2%	2µM*	-13%
CCOC(=O)CCc1c(C)c2ccc(OC(C)C(=O)OCC)c(C)c2oc1=O (stereo not given)	?	23%	20µM*	-5%	-24%
COc1c2occc2cc2ccc(=O)oc12	?	2%	10%	16µM*!	?
CO[C@H]1COC(=O)[C@H](C)NC(=O)[C@@H](C)COC(=O)C/C=C\[C@@H]1C	-6%[11.4 µM]	nt	8%[11.4 µM]	nt	7%[11.5 µM]
COc1cccc(Nc2ncc3nc(C)c(=O)n(C[C@H]4CCCO4)c3n2)c1	9%	-15%	20%	2.5µM*	-2%
O=C(Nc1ccccc1)N1CC=C(c2ccc(F)cc2)CC1	11%	-4%	2%	-10%	-10%
CC(C)CO/N=C1/[C@H]2O[C@@H]2[C@@H](O)[C@H]2[C@H]1CCn1c(=O)n(Cc3cc4c(cc3Cl)OCO4)c(=O)n12	0%[11.4 µM]	nt	1%[11.4 µM]	nt	15%[11.5 µM]
O=C(NCCN1CCCCC1)c1ccc(Cc2nc3ccccc3[nH]2)cc1	-4%	nt	-13%	nt	nt
COC(=O)C/C=C\[C@H](C)[C@@H](OC)c1ccccc1Br	-5%[11.4 µM]	nt	-2%[11.4 µM]	nt	3%[11.5 µM]
COc1ccc(C(=O)COC(=O)CCN=C2NS(=O)(=O)c3ccccc32)cc1OC	4%	-10%	1%	10µM*	?
Cc1cnc(CNc2ncnc3ccc(-c4cccc(NS(C)(=O)=O)c4)cc23)cn1	4%	-8%	8%	1%	-14%
CC(=O)OC1CC[C@@]2(C)C(CC[C@@]3(C)C2CC=C2C4CC(C)(C)CC[C@]4(C(=O)O)CC[C@@]23C)C1(C)C (stereo not given in full)	nt	nt	nt	nt	-8%
CCC(C)n1cnc2c(c1=O)c1nc3ccccc3nc1n2Cc1ccccc1OC (stereo not given)	25%	4µM*	32%	26%	-17%
COc1ccc(-c2nc(C#N)c(NCc3ccc(C)cc3)o2)cc1OC	18%	137%	-2%	5µM*	?
SMILES	TSHR ag	Tau filament bind	HEK293 cAMP cs	CRE-bla Fsk	ERK AVP inh
CC(=O)N1[C@H](C)C=C[C@]1(Cc1ccccc1)C(=O)NCc1cc(F)cc(C(F)(F)F)c1	18%	-17%	23%	-11%	24%
CC(C)Oc1ccc(C2c3c(oc4ccccc4c3=O)C(=O)N2CCCN2CCOCC2)cc1 (stereo not given)	1%	16µM*	12%	?	-13%
COC(=O)[C@H]1C[C@@H]1[C@H](NC(C)=O)c1ccccc1	2%	-7%	-5%	-5%	1%
Oc1ccc2ccccc2c1/C=C\c1ccc2c(Br)cc(Br)c(O)c2n1	-5%[11.4 µM]	2.5µM*	4%[11.4 µM]	?	10%[11.5 µM]
CC1CCCN(c2nc3ccsc3c(=O)s2)C1 (stereo not given)	?	17%	25µM*	?	19%
CCCS(=O)(=O)N1CCc2cc(OC)c(OC)cc2C1	?	-2%	?	?	-3%
COc1cccc(-c2ccc3ncnc(N(C)C)c3c2)c1	?	-3%	25µM*	18%	?
CCOC(=O)CSc1nc2ccccc2c(=O)n1CC1CCCO1 (stereo not given)	?	-8%	16µM*	?	18%
Cc1c(C(=O)OC2CCCC2)[nH]c2c1C(=O)CC(c1ccco1)C2 (stereo not given)	nt	69%	20%	0.5µM*	25µM*
CCCC(=O)Nc1cc(-c2nn(C)c(=O)c3ccccc23)ccc1OC	7%	-17%	7%	13µM*	-9%
O=c1c(-c2ccc(Cl)cc2)nc2cnc(N3CCNCC3)nc2n1-c1ccccc1	1%	3.2µM*	-13%	?	?
O=c1cc(N2CCOCC2)oc2c(-c3ccccc3)cccc12	nt	?	15%	?	1%
Cc1cccc(CNc2ncnc3ccc(-c4cccc(C#N)c4)cc23)c1	?	351%	?	?	?
CO[C@@H]1COC(=O)C/C=C\[C@H](C)[C@H](OC)COC(=O)[C@H](C)NC(=O)C/C=C\[C@H]1C	-2%[11.4 µM]	nt	-5%[11.4 µM]	nt	12%[11.5 µM]
Cc1nn(-c2ccccc2)c2sc(C(=O)n3cccn3)cc12	-1%	38%	9%	?	-11%
Cc1ccc(OCC(=O)Nc2ccc(N3CCCC3)cc2)cc1C	-4%[11.4 µM]	1.6µM*	-4%[11.4 µM]	?	?
CN1CCN(c2ccc(NC(=O)COc3ccccc3Cl)cc2)CC1	-18%	16µM*	-4%	?	-26%
COc1cc2c(cc1OC)C(=O)Cc1ccc3c(c1CN(C)CC2)OCO3	2%	?	13%	?	-2%
CCCCCCNc1c(C(=O)OCC)c(=O)[nH]c2ccccc12	?	80%	?	4µM*	-28%
COCC#Cc1ccc(C2NC(C(=O)O)CCC2C)cc1 (stereo not given)	-5%[11.4 µM]	nt	-2%[11.4 µM]	nt	1%[11.5 µM]
CCCc1nc(SCC(=O)Nc2cc(C)on2)c2ccccc2n1	8%	-5%	-13%	-7%	4%
COc1cc2c(cc1OC)-c1cc(NC3CCCCC3)nc(=O)n1CC2	nt	20%	16%	2µM*	?
COc1ccccc1-c1nnc(Nc2nc3c(OC)cccc3s2)o1	9%	59%	11%	?	12%
CCNc1ncc2nc(-c3ccc(Cl)cc3)c(=O)n(Cc3cccs3)c2n1	?	42%	?	?	-18%
COc1cccc2sc(Nc3nnc(-c4ccccc4Cl)o3)nc12	-8%	180%	11%	5µM*	nt
c1ccc2c(c1)oc1c(Nc3ccc(CN4CCOCC4)cc3)ncnc12	nt	-14%	15%	?	20µM*
C=CCn1c(SCC(=O)NC2CCS(=O)(=O)C2)nc2scc(C3CC3)c2c1=O (stereo not given)	5%	-3%	2%	?	-21%
CCCCNC(=O)c1sc2nc(C)cc(COC)c2c1-n1cccc1	?	55%	16µM*	24%	2%
